The record followed here is PubChem BioAssay (Tox21).

Results filed as inconclusive are left out. The source holds several records for some structures; these can differ, active in one and inactive in another. Values without a mark were called inactive. Calls of active or inactive are those of the source. Unless noted, calls come from the whole dose curve; as a rule, active = well fitted curve in the direction sought with a large enough effect in the repeat runs; inconclusive = weak or mixed curves; inactive = no such curve, though single readings can be large; an effect the other way counts as inactive or inconclusive.

Assay [1] can be described thus: qHTS assay to identify aromatase inhibitors - cell viability counter screen (AID 743084;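 note: cells stimulated with testosterone during compound exposure; nearly all actives have a fitted effect of over 55% in size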). (Quantitative high-throughput screening tests each substance at several concentrations.)
Assay [2] addresses Aryl hydrocarbon receptor (Homo sapiens) (UniProt P35869). As to the kind of experiment: qHTS assay to identify small molecule that activate the aryl hydrocarbon receptor (AhR) signaling pathway (AID 743085).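 Note: HG2L7.5c1 human HepG2 liver cells with stably integrated DRE-driven firefly reporter; series mostly up to about 70 µM; nearly all actives have a fitted effect of over 15% in size.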 In a few lines: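 Steps: seed HepG2-AhR-luc cells; allow 5 h at 37C; pin-transfer test compound or vehicle; incubate 24 h at 37C; add viability dye (30 min, 37C) and read fluorescence; add luciferase substrate (30 min, RT) and read luminescence.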

Assay [3] in a line: qHTS assay to identify small molecule that activate the aryl hydrocarbon receptor (AhR) signaling pathway - cell viability counter screen (AID 743086). Note: series mostly up to about 70 µM; nearly all actives have a fitted effect of over 45% in size. In a few lines: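 Cytotoxicity counter screen: CellTiter-Fluor signal (30 min, 37 C) in 4000 HepG2 cells/well carrying the DRE-luciferase reporter, following 24 h compound exposure at 37 C.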
Assay [4] addresses Peroxisome proliferator-activated receptor gamma (Homo sapiens) (UniProt P37231). As to the kind of experiment: qHTS assay to identify small molecule agonists of the peroxisome proliferator-activated receptor gamma (PPARg) signaling pathway (AID 743094; active = well fitted activation curve with a large enough effect in the signal ratio in the repeat runs, not every such curve was filed as active; the % refers to the signal ratio; note: potency is the fitted concentration of half-maximal effect). In a few lines:
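Agonist activity was taken from a beta-lactamase reporter (FRET substrate, 1 h at room temperature) in HEK293H cells carrying a PPARg UAS-bla construct. Compounds in DMSO were incubated 17 h at 37C after a 5 h cell pre-incubation.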

Assay [5] shares this target. Put plainly: qHTS assay to identify small molecule antagonists of the peroxisome proliferator-activated receptor gamma (PPARg) signaling pathway (AID 743191; calls by dose curve; note: series mostly up to about 63 µM; nearly all actives have a fitted effect of over 30% in size). In a few lines:
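Beta-lactamase reporter under UAS control in HEK293H PPARg-bla cells; compound treatment 17 h at 37C. Read-out: fluorescence intensity after 1 h room-temperature incubation with LiveBLAzer B/G FRET substrate.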

Assay [6] can be described thus: qHTS assay to identify small molecule antagonists of the peroxisome proliferator-activated receptor gamma (PPARg) signaling pathway - cell viability counter screen (AID 743194). Note: nearly all actives have a fitted effect of over 55% in size. The conditions noted are these: Potency: co-treated with 50 nM rosiglitazone unless noted. In a few lines:
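Viability was measured as CellTiter-Glo luminescence in GeneBLAzer PPARg UAS-bla HEK293H cells. These cells had been exposed 17 h at 37 C to compounds together with rosiglitazone at 50 nM final, with the beta-lactamase readout taken in the same wells.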

Assay [7] in a line: qHTS assay for small molecule agonists of the antioxidant response element (ARE) signaling pathway (AID 743202; active = well fitted activation curve with a large enough effect in the signal ratio in the repeat runs, not every such curve was filed as active; the % refers to the signal ratio). In a few lines:
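Beta-lactamase reporter activity, read as fluorescence intensity, reflects ARE/Nrf2 pathway induction in HepG2 cells after 16 h compound exposure at 37 C; substrate loading was 2 h at room temperature.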

A short description of assay [8]: qHTS assay for small molecule agonists of the antioxidant response element (ARE) signaling pathway - cell viability counter screen (AID 743203; calls by dose curve; note: nearly all actives have a fitted effect of over 55% in size). In a few lines: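 Viability counter screen: CellTiter-Glo luminescence, read after 30 min at room temperature, in ARE-bla HepG2 wells. Compound exposure lasted 16 h at 37C/5% CO2, following a 5 h pre-incubation of the cells after plating.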

Assay [9] can be described thus: qHTS assay for small molecule activators of the heat shock response signaling pathway - cell viability counter screen (AID 743209). Note: nearly all actives have a fitted effect of over 50% in size. The gist of the method: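 Cytotoxicity counter screen run in the same wells as the heat-shock bla reporter assay: HeLa HSE-bla cells, 5 h compound exposure at 37 C, viability read by CellTiter-Glo luminescence.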
The nature of assay [10]: qHTS assay for small molecule activators of the heat shock response signaling pathway (AID 743210; active = well fitted activation curve with a large enough effect in the signal ratio in the repeat runs, with a control signal flat, not every such curve was filed as active; the % refers to the signal ratio;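 note: HeLa cells with beta-lactamase reporter driven by heat shock elements; series mostly up to about 63 µM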). In a few lines: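 Fluorescence from a cleaved B/G FRET substrate (2.5 h, room temp) reports HSE-driven beta-lactamase in HeLa cells treated 5 h at 37 C with DMSO-dissolved compounds.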
The nature of assay [11]: qHTS assay to identify small molecule agonists of the peroxisome proliferator-activated receptor delta (PPARd) signaling pathway - cell viability counter screen (AID 743211). Note: nearly all actives have a fitted effect of over 55% in size. The gist of the method: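 Viability of GeneBLAzer PPARd UAS-bla HEK293H cells was assessed after 17 h compound incubation at 37C, using CellTiter-Glo reagent added after the reporter read and luminescence recorded 30 min later.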

Assay [12] addresses Peroxisome proliferator-activated receptor delta (Homo sapiens) (UniProt Q03181). Put plainly: qHTS assay to identify small molecule agonists of the peroxisome proliferator-activated receptor delta (PPARd) signaling pathway (AID 743212; calls by dose curve;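 note: HEK293H cells with PPARd UAS beta-lactamase reporter GeneBLAzer system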). The gist of the method: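 Steps: seed PPARd-bla HEK293H cells; incubate 5 h, 37 C, 5% CO2; add compounds in DMSO; incubate, 37 C; add LiveBLAzer B/G FRET substrate; hold 2 h at room temperature; measure fluorescence.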

A short description of assay [13]: qHTS assay to identify small molecule antagonists of the peroxisome proliferator-activated receptor delta (PPARd) signaling pathway - cell viability counter screen (AID 743213). Note: nearly all actives have a fitted effect of over 50% in size. The gist of the method: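 HEK293H cells with the PPARd UAS-bla reporter, co-treated 17 h at 37 C with compounds and L165041 (300 nM final), were lysed with CellTiter-Glo. Luminescence indicated viable cell content.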

Assay [14] has as its target Peroxisome proliferator-activated receptor delta (Homo sapiens) (UniProt Q03181). As to the kind of experiment: qHTS assay to identify small molecule antagonists of the peroxisome proliferator-activated receptor delta (PPARd) signaling pathway (AID 743215; active = well fitted inhibition curve with a large enough effect in the signal ratio in the repeat runs, not every such curve was filed as active; the % refers to the signal ratio;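 note: cells stimulated with agonist L165041 at 300 nM final during compound exposure; series mostly up to about 62 µM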). The gist of the method: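 Agonist L165041 (300 nM final) added with compound to PPARd-bla HEK293H UAS-bla reporter cells; 17 h incubation at 37 C. Read-out: LiveBLAzer FRET substrate, 2 h at room temperature, fluorescence intensity.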

Assay [15] is described as follows: qHTS assay to identify small molecule agonists of the farnesoid-X-receptor (FXR) signaling pathway - cell viability counter screen (AID 743218). Note: nearly all actives have a fitted effect of over 45% in size. In a few lines: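 Viability counter screen in the same wells: CellTiter-Glo luminescence, 30 min room-temperature incubation, measured after the beta-lactamase read. Cells were GeneBLAzer FXR-UAS-bla HEK 293T, compound-treated 16 h at 37C.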

Assay [16] in a line: qHTS assay to identify small molecule antagonists of the farnesoid-X-receptor (FXR) signaling pathway - cell viability counter screen (AID 743221; active = well fitted cell-killing curve with a large enough effect in the repeat runs, not every such curve was filed as active; note: nearly all actives have a fitted effect of over 50% in size). In a few lines: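 Quantitative HTS of the Tox21 10K library run in parallel with the beta-lactamase reporter read. HEK 293T cells carrying a UAS-driven bla reporter got compound and 50 uM CDCA (final) for 16 h; ATP-based luminescence followed.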

In assay [17] the target is Vitamin D3 receptor (Homo sapiens) (UniProt P11473). Put plainly: qHTS assay to identify small molecule agonists of the vitamin D receptor (VDR) signaling pathway (AID 743222; calls by dose curve). In a few lines:
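Agonist mode, beta-lactamase reporter: fluorescence from LiveBLAzer B/G FRET substrate (2 h, room temperature) read after 16 h compound treatment at 37 C of VDR-bla cells, which were pre-incubated 4 h after seeding.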

Assay [18] has the same target. As to the kind of experiment: qHTS assay to identify small molecule antagonists of the vitamin D receptor (VDR) signaling pathway (AID 743223; active = well fitted inhibition curve with a large enough effect in the signal ratio in the repeat runs, not every such curve was filed as active; the % refers to the signal ratio). In a few lines:
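Fluorescence from LiveBLAzer B/G FRET substrate, read after 2 h at room temperature, reflects beta-lactamase reporter activity in VDR-bla cells treated 16 h at 37C with compounds and agonist 1alpha,25-dihydroxyvitamin D3 (3 nM final).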

In assay [19] the target is Bile acid receptor (Homo sapiens) (UniProt Q96RI1). Put plainly: qHTS assay to identify small molecule antagonists of the farnesoid-X-receptor (FXR) signaling pathway (AID 743217; active = well fitted inhibition curve with a large enough effect in the signal ratio in the repeat runs, not every such curve was filed as active; the % refers to the signal ratio). The gist of the method: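 Antagonist mode: chenodeoxycholic acid at 50 uM final stimulates a UAS-driven beta-lactamase reporter in HEK 293T FXR-bla cells during 16 h, 37C compound exposure. Read-out is FRET substrate fluorescence after 2 h at room temperature.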
Bile acid receptor (Homo sapiens), sequence (Q96RI1 whole entry, looked up): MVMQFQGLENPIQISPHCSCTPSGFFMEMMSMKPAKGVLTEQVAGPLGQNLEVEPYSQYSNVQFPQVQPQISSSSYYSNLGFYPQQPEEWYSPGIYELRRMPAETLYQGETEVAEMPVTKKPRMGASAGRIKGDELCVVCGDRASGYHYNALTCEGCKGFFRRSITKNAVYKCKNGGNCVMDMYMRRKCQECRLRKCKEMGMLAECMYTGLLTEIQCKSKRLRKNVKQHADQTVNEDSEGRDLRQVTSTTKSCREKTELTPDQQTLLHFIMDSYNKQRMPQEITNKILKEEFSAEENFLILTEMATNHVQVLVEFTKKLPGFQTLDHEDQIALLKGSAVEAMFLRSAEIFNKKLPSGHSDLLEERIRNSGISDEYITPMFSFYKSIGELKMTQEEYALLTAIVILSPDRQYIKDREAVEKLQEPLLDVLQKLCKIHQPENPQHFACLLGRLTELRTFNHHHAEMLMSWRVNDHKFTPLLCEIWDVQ

The target is the same in assay [20]. Put plainly: qHTS assay to identify small molecule agonists of the farnesoid-X-receptor (FXR) signaling pathway (AID 743220; active = well fitted activation curve with a large enough effect in the signal ratio in the repeat runs, not every such curve was filed as active; the % refers to the signal ratio). In a few lines:
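FXR-UAS-bla HEK 293T cells carrying a UAS-driven beta-lactamase reporter were plated for 5 h at 37C/5% CO2, then exposed to DMSO-dissolved Tox21 10K compounds for 16 h at 37C. A LiveBLAzer B/G FRET substrate was loaded for 2 h at room temperature before fluorescence reading.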
% is set by controls: 0 for no effect and ±100 for the full control effect.

Vitamin D3 receptor (Homo sapiens), sequence (P11473 whole entry, looked up): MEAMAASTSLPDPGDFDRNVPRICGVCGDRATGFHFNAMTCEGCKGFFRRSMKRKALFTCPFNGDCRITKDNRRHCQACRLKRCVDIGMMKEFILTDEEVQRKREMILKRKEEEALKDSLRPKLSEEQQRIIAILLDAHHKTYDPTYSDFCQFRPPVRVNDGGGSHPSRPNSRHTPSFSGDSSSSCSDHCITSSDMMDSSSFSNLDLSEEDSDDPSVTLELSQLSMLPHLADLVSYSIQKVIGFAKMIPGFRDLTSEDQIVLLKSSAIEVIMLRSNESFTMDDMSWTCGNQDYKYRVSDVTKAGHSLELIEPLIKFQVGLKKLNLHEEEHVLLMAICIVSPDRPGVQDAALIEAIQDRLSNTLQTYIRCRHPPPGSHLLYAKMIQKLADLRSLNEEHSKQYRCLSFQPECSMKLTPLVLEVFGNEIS
Aryl hydrocarbon receptor (Homo sapiens), sequence (P35869 whole entry, looked up): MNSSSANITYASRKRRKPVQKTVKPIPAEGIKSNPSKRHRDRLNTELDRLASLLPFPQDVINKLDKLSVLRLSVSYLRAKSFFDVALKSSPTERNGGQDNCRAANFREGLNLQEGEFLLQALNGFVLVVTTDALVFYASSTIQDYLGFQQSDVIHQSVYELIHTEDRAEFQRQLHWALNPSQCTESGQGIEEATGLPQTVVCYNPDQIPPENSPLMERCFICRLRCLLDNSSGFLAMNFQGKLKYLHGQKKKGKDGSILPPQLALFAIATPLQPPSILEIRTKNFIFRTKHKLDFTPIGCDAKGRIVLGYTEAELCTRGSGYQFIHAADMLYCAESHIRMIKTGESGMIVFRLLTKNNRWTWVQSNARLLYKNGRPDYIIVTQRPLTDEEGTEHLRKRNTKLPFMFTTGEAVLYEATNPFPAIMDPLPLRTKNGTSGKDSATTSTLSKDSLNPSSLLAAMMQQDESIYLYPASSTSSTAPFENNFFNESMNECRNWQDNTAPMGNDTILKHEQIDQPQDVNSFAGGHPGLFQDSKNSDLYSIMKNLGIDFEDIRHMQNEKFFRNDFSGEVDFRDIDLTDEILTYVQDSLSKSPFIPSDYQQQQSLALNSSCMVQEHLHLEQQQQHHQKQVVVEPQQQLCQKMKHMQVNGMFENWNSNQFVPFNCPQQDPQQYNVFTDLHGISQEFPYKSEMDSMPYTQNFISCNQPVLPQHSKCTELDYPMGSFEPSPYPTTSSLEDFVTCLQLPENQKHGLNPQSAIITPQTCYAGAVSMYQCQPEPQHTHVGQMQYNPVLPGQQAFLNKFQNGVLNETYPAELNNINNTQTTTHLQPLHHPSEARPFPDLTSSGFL
Peroxisome proliferator-activated receptor gamma (Homo sapiens), sequence (P37231 whole entry, looked up): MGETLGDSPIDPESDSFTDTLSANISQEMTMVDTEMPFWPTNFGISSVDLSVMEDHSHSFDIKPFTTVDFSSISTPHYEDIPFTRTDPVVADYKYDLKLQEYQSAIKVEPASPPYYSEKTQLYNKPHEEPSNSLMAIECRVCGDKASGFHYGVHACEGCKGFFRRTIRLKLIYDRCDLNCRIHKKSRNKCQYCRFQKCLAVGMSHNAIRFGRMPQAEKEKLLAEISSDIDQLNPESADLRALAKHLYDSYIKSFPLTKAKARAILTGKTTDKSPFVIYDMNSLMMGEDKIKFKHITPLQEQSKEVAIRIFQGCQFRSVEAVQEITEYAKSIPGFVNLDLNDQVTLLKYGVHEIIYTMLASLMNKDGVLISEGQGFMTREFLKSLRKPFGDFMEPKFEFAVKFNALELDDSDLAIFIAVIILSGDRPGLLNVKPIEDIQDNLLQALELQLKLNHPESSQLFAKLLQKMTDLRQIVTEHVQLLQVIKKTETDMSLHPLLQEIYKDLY
Peroxisome proliferator-activated receptor delta (Homo sapiens), sequence (Q03181 whole entry, looked up): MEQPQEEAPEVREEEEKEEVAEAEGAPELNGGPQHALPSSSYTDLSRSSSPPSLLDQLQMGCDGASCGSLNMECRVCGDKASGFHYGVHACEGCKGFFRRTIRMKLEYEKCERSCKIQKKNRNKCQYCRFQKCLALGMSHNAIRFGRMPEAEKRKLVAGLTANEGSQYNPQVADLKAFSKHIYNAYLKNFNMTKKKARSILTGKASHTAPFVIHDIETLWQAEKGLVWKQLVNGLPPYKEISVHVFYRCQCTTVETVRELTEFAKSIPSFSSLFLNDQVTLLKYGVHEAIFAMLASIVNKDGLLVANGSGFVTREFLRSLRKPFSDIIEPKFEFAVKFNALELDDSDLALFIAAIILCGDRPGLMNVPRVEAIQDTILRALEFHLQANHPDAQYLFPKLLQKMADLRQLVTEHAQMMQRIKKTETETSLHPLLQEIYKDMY

As to `CCCCCCCCCCCC(=O)N(C)CC(=O)O`, the Potency result in assay [1], in assay [2], in assay [3], in [6], in assay [8] and in [9] was “inactive” in each case. Moreover, the Potency result in assay [10], in [15] and in assay [16] was “inactive” throughout. The Potency in assay [4] was 15 µM (active). Besides, the activation in assay [4] is 0.467% [at 7.08 µM]; in [7], -3.99% [at 8.36 µM]; in [12], 0.0552% [at 5.95 µM]. For the same compound, the ratio activity, negative = inhibition is 4.34% [at 5.95 µM] in [5] and -7.38% [at 6.26 µM] in [14]. Besides, the activity change, negative = cytotoxicity in [11] was -1.87% [at 5.95 µM]. Moreover, in assay [13], the viability change, negative = cytotoxic was -8.19% [at 6.26 µM]. Besides, the outcome in assay [17] was inactive. In assay [18], the activity change, negative = inhibition was 10.5% [at 6.95 µM].

For the compound `Cc1cc(C)c(O)c(C)c1`, the Potency result in assay [1], in assay [2], in assay [3], in assay [4], in assay [5] and in assay [6] was “inactive” each time. Besides, the Potency result in assay [7], in assay [8], in assay [10], in assay [11], in assay [12] and in assay [13] was “inactive” each time. For the same compound, the Potency entry in assay [14], in [19], in [15], in assay [20] and in assay [16] was “inactive” in each case.

As to `Cc1cc(C)cc(O)c1`, the Potency entry in assay [1], in assay [2], in assay [3], in assay [4], in assay [6] and in [7] was “inactive” in each case. In addition, the Potency entry in [8], in assay [9], in assay [10], in assay [11], in assay [12] and in [13] was “inactive” throughout. Besides, the Potency entry in assay [14], in assay [15], in [16] and in [18] was “inactive” throughout. The outcome in assay [17] was inactive.

In the case of `O=C(Cl)c1ccc(C(=O)Cl)cc1`, the Potency result in assay [1], in assay [2], in assay [3], in assay [4], in [5] and in assay [6] was “inactive” in each case. For the same compound, the Potency result in assay [7], in [8], in assay [10], in [11], in assay [12] and in [13] was “inactive” in each case. The Potency result in [14], in [15], in assay [16] and in assay [18] was “inactive” throughout. Besides, in assay [17], the compound was classed as inactive.

With `C=C1C[C@]23C[C@@]1(O)CC[C@H]2[C@@]12C=C[C@H](O)[C@@](C)(C(=O)O1)[C@H]2[C@@H]3C(=O)O`, the Potency result in assay [1], in assay [2], in [3], in assay [4], in assay [5] and in [6] was “inactive” throughout. In addition, the Potency result in assay [7], in assay [8], in assay [9], in assay [11], in assay [12] and in assay [13] was “inactive” throughout. Besides, the Potency entry in assay [14], in [19], in [15], in assay [20] and in assay [18] was “inactive” in each case. In addition, in [17], the compound was called inactive.

Take `CCCCCCCC(=O)O`: the Potency result in assay [1], in [2], in assay [3], in [4], in [6] and in [7] was “inactive” in each case. Besides, the Potency result in assay [8], in [9], in assay [10], in assay [11], in [13] and in assay [15] was “inactive” each time. The Potency entry in [16] and in assay [18] was “inactive” in each case. Further, the result in assay [17] was inactive.

Regarding `OB(O)O`, the Potency entry in [1], in assay [2], in assay [3], in assay [4], in assay [5] and in assay [7] was “inactive” throughout. Also, the Potency entry in assay [8], in assay [9], in assay [10], in [11], in [12] and in assay [13] was “inactive” in each case. Moreover, the Potency entry in assay [14], in assay [19], in assay [15], in assay [20], in assay [16] and in assay [18] was “inactive” in each case. Also, the result in [17] was inactive.

As for `Cc1ccncc1`, the Potency entry in assay [1], in [2], in [3], in assay [4], in [5] and in [6] was “inactive” in each case. Further, the Potency result in [7], in [8], in [9], in assay [10], in [11] and in assay [13] was “inactive” in each case. For the same compound, the Potency result in [15] and in assay [18] was “inactive” in each case. Besides, the call in [17] was inactive.
